# Reference: PubChem BioAssay (NCATS)
# Records with an inconclusive call do not appear. A number with no mark means an inactive call. Active and inactive are the calls of the source. The call rests on the fitted dose curve; in most records, active means well fitted inhibition curve with a large enough effect; inconclusive means small, poorly fitted or top-dose-only effect; inactive means flat fitted curve, though single readings scatter.
# System: 7G8
# Assay: qHTS profiling for inhibitors of Plasmodium falciparum proliferation (AID 504749); further: nearly all actives have a fitted effect of over 60% in size;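 on activity, negative = inhibition: 0% = DMSO vehicle and full inhibition = artemisinin control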
# Details: P. falciparum in erythrocytes, SYBR Green DNA, 72 h; series mostly up to 28.7 µM; activity, negative = inhibition: at the top concentration
# Summary of the method: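 Infected RBCs, 0.3% parasitemia/2.5% Hct final; cpd 72 h, 37 C, 5% CO2; lysis buffer with saponin/triton/SYBR Green I, o/n RT dark; FI 485/535; norm. to artemisinin (0.29 uM) and DMSO.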
# Potency means the concentration at half of the fitted maximal effect.
Structure (SMILES),"activity, negative = inhibition",Potency
Oc1c(Cl)cc(Cl)cc1Sc1cc(Cl)cc(Cl)c1O,8.74%,
O=C(O)CCCCC(=O)O,9.13%,
CC(O)(P(=O)(O)O)P(=O)(O)O,14.4%,
CCCCOc1ccc(OCCCN2CCOCC2)cc1,-23.9% [at 12.8 µM],
O=C1CCC(c2ccc(-n3ccnc3)cc2)=NN1,-19.1%,
COc1cc(OC)cc(OC)c1,-5.51%,
C[C@]12CCC(=O)C=C1CC[C@H]1[C@@H]3CC[C@](O)(C(=O)CO)[C@@]3(C)C[C@H](O)[C@@]12F,-21.4%,
CCOC(=O)OC(C)OC1=C(C(=O)Nc2ccccn2)N(C)S(=O)(=O)c2ccccc21 (stereo not drawn),8.05%,
COc1cc(-c2ccc(=O)[nH]n2)ccc1OC(F)F,-5.94%,
CCOC(=O)n1ccn(C)c1=S,3.78% [at 12.8 µM],
Cc1c(C(C)C)c(=O)n(-c2ccccc2)n1C,-5.09%,
CN=C(NC#N)NCCSCc1csc(N=C(N)N)n1,-13.8%,
CCOc1ccc2nc3cc(N)ccc3c(N)c2c1,,1.78 µM (active)
NCCc1ccn[nH]1,-2.28% [at 12.8 µM],
CC(Cc1cccc(C(F)(F)F)c1)NCCOC(=O)c1ccccc1 (stereo not drawn),,8.91 µM (active)
COc1c2occc2c(OC)c2c(=O)cc(C)oc12,7.64% [at 12.8 µM],
CCOc1ccc(NC(=O)CC(C)O)cc1 (stereo not drawn),14.6%,

Structure (SMILES),"activity, negative = inhibition",Potency
CN1CCC(=C2c3ccccc3Sc3ccccc32)CC1,,5.01 µM (active)
CC1=C(C(=O)OC(C)C)C(c2cccc([N+](=O)[O-])c2)C(C(=O)OC2CN(C(c3ccccc3)c3ccccc3)C2)=C(N)N1 (stereo not drawn),,3.16 µM (active)
CCC(=O)c1c(O)cc(O)cc1O,-1.04%,
OCc1ccccc1O,-8.84%,
Nc1ccc(C(=O)Nc2ccccc2N)cc1,-14.2%,
COc1ccc(CCN2CCC(Nc3nc4ccccc4n3Cc3ccc(F)cc3)CC2)cc1,,2.24 µM (active)
CCOC(=O)c1cccc(N)c1,2.53%,
Cc1cccn2c(=O)c(-c3nnn[nH]3)cnc12,-22.5%,
CC(=O)Oc1ccc(C(=C2CCCCC2)c2ccc(OC(C)=O)cc2)cc1,-25.1%,
Cc1c(N(C)CS(=O)(=O)O)c(=O)n(-c2ccccc2)n1C,18.4% [at 12.8 µM],
CCN(CC)C(=O)N1CCN(C)CC1,8.51% [at 12.8 µM],
N[C@H](CO)C(=O)O,-7.77%,
Nc1ccc(/C=C/c2ccc(N)cc2S(=O)(=O)O)c(S(=O)(=O)O)c1,0.257%,
C[C@H](O)C(=O)Nc1c(I)c(C(=O)NC(CO)CO)c(I)c(C(=O)NC(CO)CO)c1I,0.228% [at 12.8 µM],
CN(C)/N=N/c1nc[nH]c1C(N)=O,-11.8%,
C[C@@H]1C[C@H]2[C@@H]3CCC4=CC(=O)C=C[C@]4(C)[C@@]3(F)[C@@H](O)C[C@]2(C)[C@H]1C(=O)CO,,11.2 µM (active)
